Common to all, as to assay: DAPPL (digital affinity profiling via proximity ligation, sequencing); 10 mM Tris-HCl pH 7.5, 50 mM NaCl, 1 mM DTT, 4% glycerol, room temperature, 30 min; GST-TFs on glutathione beads, 16-mer random dsDNA library, 0.1% formaldehyde crosslink after washing; high values mean tight binding
Details in all cases: protein: recombinant; tags: N-terminal GST; dsDNA, one strand shown

The target of experiment [1] is T1, ELK1 (Homo sapiens, UniProt P19419 1-428).
T1 sequence: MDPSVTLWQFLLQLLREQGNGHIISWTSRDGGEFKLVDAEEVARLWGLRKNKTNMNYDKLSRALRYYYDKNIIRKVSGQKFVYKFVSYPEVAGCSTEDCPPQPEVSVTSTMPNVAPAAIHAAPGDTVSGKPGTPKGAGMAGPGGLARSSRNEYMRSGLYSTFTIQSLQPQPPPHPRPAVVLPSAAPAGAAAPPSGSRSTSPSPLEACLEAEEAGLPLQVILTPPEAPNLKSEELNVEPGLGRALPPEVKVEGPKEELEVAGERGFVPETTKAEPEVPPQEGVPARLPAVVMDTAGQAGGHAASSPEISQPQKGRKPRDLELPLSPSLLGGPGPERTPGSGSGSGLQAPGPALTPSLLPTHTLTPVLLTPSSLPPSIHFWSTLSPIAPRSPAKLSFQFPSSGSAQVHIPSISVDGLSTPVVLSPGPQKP
Put shortly:
(§1)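 GST fusions of human transcription factors were expressed in yeast and captured with glutathione beads. Once given DNA barcodes and pooled alongside a tag-only sample, they were incubated for 30 min at room temperature with 200 nmole of a random double-stranded 16-mer DNA library in Tris/NaCl/DTT/glycerol buffer, then washed, crosslinked (0.1% formaldehyde), proximity-ligated, PCR-amplified and sequenced on an Illumina NextSeq500. The binding signal of each hexamer is its read frequency for a factor divided by its frequency for the tag-only sample.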

Experiment [2] deals with T2, GABPA (Homo sapiens, UniProt Q06546 1-454).
T2 sequence: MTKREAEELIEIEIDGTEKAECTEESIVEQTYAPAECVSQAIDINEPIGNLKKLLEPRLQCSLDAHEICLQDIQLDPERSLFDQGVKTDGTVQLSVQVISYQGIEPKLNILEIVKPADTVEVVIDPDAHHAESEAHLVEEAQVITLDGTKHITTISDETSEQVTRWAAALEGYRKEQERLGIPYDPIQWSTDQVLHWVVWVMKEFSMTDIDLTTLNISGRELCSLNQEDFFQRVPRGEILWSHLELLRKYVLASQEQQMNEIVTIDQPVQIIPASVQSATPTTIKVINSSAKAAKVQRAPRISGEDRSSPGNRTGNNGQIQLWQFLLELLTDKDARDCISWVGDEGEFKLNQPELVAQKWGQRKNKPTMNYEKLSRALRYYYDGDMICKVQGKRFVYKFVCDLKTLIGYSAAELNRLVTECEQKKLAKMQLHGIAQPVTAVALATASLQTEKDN
The procedure, abridged: as §1

Experiment [3] concerns the target ELF1 (Homo sapiens, UniProt P32519 1-619). The procedure, abridged:
as §1

For experiment [4], the target named is T3, EHF (Homo sapiens, UniProt Q9NZC4 1-300).
T3 sequence: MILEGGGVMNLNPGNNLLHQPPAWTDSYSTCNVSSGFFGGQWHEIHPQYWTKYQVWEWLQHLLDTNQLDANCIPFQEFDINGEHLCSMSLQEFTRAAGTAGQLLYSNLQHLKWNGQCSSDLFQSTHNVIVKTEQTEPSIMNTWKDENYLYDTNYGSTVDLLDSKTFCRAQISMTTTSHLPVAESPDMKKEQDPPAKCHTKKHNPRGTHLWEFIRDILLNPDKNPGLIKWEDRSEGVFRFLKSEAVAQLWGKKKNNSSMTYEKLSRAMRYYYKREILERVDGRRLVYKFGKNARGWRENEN
Put shortly:
as §1

Experiment [5] has as its target SPIB (Homo sapiens, UniProt Q01892 1-262). Put shortly:
as §1

Experiment [6] addresses T4, FEV (Homo sapiens, UniProt Q99581 1-238).
T4 sequence: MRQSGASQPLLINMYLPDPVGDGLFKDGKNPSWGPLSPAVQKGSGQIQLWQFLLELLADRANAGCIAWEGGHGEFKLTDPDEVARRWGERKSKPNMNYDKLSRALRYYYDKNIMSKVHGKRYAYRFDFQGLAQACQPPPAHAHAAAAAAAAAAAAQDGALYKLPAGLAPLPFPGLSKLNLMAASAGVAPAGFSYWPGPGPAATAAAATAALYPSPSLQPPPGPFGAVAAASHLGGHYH
Put shortly:
as §1

The target in experiment [7] is ETV5 (Homo sapiens, UniProt P41161 1-510). Put shortly: as §1
Sequence of ETV5 (P41161 whole entry): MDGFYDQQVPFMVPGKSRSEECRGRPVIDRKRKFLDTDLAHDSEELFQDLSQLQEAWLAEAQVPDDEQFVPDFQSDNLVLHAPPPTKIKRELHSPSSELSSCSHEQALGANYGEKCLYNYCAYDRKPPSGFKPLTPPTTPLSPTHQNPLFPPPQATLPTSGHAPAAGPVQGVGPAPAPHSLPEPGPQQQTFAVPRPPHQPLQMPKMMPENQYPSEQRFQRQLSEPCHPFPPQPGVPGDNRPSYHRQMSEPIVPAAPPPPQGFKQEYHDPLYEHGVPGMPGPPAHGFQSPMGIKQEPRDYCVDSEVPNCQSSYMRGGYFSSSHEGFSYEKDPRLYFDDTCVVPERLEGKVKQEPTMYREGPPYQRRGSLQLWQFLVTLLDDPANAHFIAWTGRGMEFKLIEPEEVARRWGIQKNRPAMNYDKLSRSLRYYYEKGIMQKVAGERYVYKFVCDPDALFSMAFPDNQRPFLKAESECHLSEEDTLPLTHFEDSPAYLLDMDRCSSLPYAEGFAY
Experiment [8] has as its target ELF4 (Homo sapiens, UniProt Q99607 1-663). The procedure, abridged: as §1
Experiment [9] deals with T5, ELK4 (Homo sapiens, UniProt P28324-2 1-405).
T5 sequence: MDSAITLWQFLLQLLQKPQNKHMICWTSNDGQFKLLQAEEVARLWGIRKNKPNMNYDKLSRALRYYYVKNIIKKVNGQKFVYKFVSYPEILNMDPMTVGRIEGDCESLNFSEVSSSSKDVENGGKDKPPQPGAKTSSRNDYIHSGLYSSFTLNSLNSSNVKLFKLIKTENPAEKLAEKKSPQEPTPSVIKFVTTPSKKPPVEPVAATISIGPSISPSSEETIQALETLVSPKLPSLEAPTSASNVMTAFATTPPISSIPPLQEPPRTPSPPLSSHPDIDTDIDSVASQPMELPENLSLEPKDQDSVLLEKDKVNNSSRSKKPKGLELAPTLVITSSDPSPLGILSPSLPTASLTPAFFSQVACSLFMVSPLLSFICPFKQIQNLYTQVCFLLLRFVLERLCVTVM
The procedure, abridged: as §1

In experiment [10] the target is T6, ETV2 (Homo sapiens, UniProt O00321 1-342).
T6 sequence: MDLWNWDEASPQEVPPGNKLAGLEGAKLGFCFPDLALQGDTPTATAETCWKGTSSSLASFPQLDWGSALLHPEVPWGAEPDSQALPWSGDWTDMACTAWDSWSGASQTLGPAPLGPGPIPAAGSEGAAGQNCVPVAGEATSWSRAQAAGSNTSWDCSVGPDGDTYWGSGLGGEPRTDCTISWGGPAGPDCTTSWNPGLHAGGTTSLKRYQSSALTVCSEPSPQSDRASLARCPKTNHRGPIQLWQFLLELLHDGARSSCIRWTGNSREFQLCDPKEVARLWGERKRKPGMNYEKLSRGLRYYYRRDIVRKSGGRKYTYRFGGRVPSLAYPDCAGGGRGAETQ
Put shortly:
as §1

The target in experiment [11] is T7, ELF3 (Homo sapiens, UniProt P78545 1-371).
T7 sequence: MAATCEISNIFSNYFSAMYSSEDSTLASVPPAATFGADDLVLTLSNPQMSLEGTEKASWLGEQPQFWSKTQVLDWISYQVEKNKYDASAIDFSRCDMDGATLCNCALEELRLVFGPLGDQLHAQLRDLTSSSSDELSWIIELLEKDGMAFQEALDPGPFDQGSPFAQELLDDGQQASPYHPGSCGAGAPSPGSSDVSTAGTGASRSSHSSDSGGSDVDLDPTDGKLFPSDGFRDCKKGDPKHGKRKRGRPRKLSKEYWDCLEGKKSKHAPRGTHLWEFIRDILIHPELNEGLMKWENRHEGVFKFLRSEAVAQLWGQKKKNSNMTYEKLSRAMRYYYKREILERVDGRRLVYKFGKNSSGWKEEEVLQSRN
The procedure, abridged:
as §1

Experiment [12] has as its target ETV1 (Homo sapiens, UniProt P50549 1-477). The procedure, abridged:
as §1

In experiment [13] the target is T8, ERF (Homo sapiens, UniProt P50548 1-548).
T8 sequence: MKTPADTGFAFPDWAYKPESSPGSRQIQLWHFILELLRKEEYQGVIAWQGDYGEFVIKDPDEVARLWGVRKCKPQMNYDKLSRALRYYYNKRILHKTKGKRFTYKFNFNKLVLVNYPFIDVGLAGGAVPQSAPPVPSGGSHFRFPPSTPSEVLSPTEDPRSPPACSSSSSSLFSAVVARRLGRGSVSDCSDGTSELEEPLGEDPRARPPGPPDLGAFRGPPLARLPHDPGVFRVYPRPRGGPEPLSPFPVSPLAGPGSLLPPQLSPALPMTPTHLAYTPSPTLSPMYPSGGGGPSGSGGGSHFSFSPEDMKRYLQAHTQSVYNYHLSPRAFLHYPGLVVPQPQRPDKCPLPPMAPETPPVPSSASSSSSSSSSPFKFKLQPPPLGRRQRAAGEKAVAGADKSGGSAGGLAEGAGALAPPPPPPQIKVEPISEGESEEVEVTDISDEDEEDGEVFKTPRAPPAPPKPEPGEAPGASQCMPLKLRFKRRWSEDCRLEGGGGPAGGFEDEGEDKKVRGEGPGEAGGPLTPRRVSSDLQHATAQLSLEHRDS
The procedure, abridged: as §1

Experiment [14] addresses T9, ETS2 (Homo sapiens, UniProt P15036 1-469).
T9 sequence: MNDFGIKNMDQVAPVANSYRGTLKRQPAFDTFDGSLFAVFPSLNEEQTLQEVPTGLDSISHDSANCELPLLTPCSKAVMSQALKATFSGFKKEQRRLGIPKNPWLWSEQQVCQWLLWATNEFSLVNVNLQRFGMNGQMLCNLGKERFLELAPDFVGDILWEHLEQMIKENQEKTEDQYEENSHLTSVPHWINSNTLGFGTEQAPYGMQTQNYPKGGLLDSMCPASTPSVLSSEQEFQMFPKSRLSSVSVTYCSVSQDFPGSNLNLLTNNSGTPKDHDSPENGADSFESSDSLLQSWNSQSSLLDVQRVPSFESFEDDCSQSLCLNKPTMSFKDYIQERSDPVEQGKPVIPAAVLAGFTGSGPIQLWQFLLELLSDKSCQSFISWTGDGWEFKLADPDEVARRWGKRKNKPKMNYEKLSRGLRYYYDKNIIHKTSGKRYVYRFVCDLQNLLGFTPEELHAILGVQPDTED
Put shortly:
as §1

Experiment [15] concerns the target T10, ETV3 (Homo sapiens, UniProt P41162-2 1-143).
T10 sequence: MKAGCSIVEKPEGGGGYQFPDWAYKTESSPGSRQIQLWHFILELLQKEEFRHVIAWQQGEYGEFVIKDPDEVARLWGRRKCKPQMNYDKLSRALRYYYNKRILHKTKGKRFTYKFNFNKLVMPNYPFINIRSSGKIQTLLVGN
Put shortly: as §1

Experiment [16] concerns the target ETV6 (Homo sapiens, UniProt P41212 1-452). The procedure, abridged: as §1

Experimental findings from publication PMC7862700, “An all-to-all approach to the identification of sequence-specific readers for epigenetic DNA modifications on cytosine” are described below.

Sequence of ELF4 (Q99607 whole entry): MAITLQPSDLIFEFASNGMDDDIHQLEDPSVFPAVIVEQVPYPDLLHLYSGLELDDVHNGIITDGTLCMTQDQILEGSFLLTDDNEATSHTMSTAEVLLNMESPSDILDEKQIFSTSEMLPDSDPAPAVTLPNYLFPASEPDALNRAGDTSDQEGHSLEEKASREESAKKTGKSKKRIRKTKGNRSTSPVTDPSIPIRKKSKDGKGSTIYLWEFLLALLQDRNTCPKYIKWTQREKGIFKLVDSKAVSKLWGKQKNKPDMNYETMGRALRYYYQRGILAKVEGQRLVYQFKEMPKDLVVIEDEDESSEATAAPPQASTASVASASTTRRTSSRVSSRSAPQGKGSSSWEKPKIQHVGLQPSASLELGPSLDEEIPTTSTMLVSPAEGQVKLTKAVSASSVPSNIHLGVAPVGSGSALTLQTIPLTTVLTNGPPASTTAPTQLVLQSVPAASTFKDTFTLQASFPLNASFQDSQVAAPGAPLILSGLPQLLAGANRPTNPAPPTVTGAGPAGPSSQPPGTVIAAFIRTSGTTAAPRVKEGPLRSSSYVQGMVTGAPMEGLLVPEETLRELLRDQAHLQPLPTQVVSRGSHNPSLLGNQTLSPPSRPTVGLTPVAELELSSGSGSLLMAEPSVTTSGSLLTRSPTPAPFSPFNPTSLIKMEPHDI
Sequence of ETV1 (P50549 whole entry): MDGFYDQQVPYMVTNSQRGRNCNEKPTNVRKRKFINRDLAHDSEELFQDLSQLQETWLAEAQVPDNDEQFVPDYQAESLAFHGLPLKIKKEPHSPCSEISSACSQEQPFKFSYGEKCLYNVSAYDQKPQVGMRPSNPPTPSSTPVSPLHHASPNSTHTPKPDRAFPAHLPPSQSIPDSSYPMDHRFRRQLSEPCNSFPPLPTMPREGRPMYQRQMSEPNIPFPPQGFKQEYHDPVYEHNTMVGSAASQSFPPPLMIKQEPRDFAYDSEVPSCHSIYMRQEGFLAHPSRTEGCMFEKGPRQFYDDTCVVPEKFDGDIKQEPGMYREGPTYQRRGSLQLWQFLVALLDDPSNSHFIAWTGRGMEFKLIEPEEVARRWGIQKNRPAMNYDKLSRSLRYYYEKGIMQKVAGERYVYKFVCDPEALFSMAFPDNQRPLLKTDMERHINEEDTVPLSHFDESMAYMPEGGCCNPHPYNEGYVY
Sequence of SPIB (Q01892 whole entry): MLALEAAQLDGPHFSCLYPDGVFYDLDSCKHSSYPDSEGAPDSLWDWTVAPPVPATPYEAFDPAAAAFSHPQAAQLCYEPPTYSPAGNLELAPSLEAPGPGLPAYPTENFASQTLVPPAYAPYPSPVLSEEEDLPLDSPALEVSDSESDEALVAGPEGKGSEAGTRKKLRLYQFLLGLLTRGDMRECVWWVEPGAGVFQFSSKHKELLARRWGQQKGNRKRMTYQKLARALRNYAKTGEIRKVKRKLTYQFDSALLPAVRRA
Sequence of ELF1 (P32519 whole entry): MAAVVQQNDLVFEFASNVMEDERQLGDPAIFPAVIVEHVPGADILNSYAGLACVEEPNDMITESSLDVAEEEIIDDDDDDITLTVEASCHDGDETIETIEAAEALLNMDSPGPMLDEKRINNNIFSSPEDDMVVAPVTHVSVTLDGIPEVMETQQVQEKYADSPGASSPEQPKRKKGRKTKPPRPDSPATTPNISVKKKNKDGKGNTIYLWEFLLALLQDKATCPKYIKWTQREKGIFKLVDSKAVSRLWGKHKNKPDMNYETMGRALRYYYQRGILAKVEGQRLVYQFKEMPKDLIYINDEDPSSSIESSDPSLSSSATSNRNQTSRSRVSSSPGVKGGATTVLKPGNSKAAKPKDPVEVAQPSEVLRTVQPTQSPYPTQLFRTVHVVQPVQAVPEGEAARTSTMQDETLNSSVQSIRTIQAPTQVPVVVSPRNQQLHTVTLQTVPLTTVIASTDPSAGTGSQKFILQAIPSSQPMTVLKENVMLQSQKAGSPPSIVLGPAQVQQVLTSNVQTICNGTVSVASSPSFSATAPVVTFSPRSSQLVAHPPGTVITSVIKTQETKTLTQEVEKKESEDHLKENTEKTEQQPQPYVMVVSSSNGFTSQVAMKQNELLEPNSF
Sequence of ETV6 (P41212 whole entry): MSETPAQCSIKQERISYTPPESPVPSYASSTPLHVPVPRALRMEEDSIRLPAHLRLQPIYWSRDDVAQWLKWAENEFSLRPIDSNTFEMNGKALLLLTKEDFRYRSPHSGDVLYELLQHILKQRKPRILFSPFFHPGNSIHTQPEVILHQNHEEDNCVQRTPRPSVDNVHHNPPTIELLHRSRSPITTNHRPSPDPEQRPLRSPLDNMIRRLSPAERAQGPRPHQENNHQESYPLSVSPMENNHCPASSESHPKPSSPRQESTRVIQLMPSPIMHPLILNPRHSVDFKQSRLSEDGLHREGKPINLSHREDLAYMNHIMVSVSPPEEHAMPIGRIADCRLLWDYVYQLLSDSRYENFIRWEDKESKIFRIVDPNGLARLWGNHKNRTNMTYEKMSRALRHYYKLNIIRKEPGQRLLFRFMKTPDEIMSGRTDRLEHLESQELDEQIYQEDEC

Consider AGCAAA, for which the binding signal in experiment [1] is 1.04 fold enrichment (6-mer frequency, TF over GST control); in [2], 1.06 fold enrichment (6-mer frequency, TF over GST control); in [3], 1.07 fold enrichment (6-mer frequency, TF over GST control); in experiment [4] it was 1.03 fold enrichment (6-mer frequency, TF over GST control); in experiment [5], 1.04 fold enrichment (6-mer frequency, TF over GST control); in experiment [6] it was 1.02 fold enrichment (6-mer frequency, TF over GST control). Moreover, the binding signal was 1.07 fold enrichment (6-mer frequency, TF over GST control) in experiment [7]; 1.05 fold enrichment (6-mer frequency, TF over GST control) in experiment [8]; 1.05 fold enrichment (6-mer frequency, TF over GST control) in experiment [9]; 1.17 fold enrichment (6-mer frequency, TF over GST control) in experiment [10]; 1.21 fold enrichment (6-mer frequency, TF over GST control) in [11]; 1.09 fold enrichment (6-mer frequency, TF over GST control) in [12]. Also, the binding signal was 1.05 fold enrichment (6-mer frequency, TF over GST control) in [13]; 1.02 fold enrichment (6-mer frequency, TF over GST control) in experiment [14]; 1.06 fold enrichment (6-mer frequency, TF over GST control) in experiment [15]; 1.05 fold enrichment (6-mer frequency, TF over GST control) in experiment [16].
